Source: the supplement of paper PMC10037445
Whole data set: some 2,900 compounds, median “NF-kB SEAP reporter activity, fold change vs agonist alone” near 0.99, cut for the highest 2% near 2.6. The sample as a whole holds a higher share of the highest values than the screen did.

Experiments:
RAW-Dual [1] = test: NF-kB SEAP reporter activity, fold change vs agonist alone; cytotoxicity flag (confluency mask): not cytotoxic; higher = enhanced NF-kB activity
Summary of the method: (§1)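 Library stock was pin-tooled at 50 nL into 384-well plates of RAW-Dual macrophages (50,000 cells/well, DMEM), followed 1 h later by a PRR agonist, and the cells were kept at 37 °C, 5% CO2. Supernatant collected after 20 hours was read for IRF by QuantiLuc luminescence and for NF-κB by QuantiBlue absorbance at 620 nm. Reporter activity is fold change over agonist-alone wells, and a well counted as cytotoxic when its IncuCyte confluency was below 70% of agonist controls in both mask sets.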

RAW-Dual [2] = test: NF-kB SEAP reporter activity, fold change vs agonist alone; higher = enhanced NF-kB activity
Summary of the method: as §1

RAW-Dual [3] = test: NF-kB SEAP reporter activity, fold change vs agonist alone; cytotoxicity flag (confluency mask): cytotoxic (confluency <70% of control); higher = enhanced NF-kB activity
Summary of the method: as §1

[4] = agonist: ODN 1826 (TLR9) 0.5 ug/mL
[5] = agonist: Pam2CSK4 (TLR2/6) 0.1 ug/mL
[6] = agonist: Pam3CSK4 (TLR2/1) 0.1 ug/mL
[7] = library stock concentration (final ~1000-fold dilution): 10 mM, cytotoxicity flag (confluency mask): not cytotoxic, agonist: MPLA (TLR4) […]
[8] = library stock concentration (final ~1000-fold dilution): 10 mM, cytotoxicity flag (confluency mask): not cytotoxic, agonist: Imiquimod (TLR7) […]

Structure (SMILES): CC(NCc1ccc(OCc2cccc(F)c2)cc1)C(N)=O (configuration not stated) (library stock concentration (final ~1000-fold dilution): 10 mM)
- NF-kB SEAP reporter activity (RAW-Dual [1]; agonist: LPS (TLR4) 0.1 ug/mL): 1.32
- NF-kB SEAP reporter activity (RAW-Dual [1]; [4]): 0.933
- NF-kB SEAP reporter activity (RAW-Dual [1]; [5]): 1.16
- NF-kB SEAP reporter activity (RAW-Dual [1]; [6]): 0.745

Structure (SMILES): CC(NCc1ccc(OCc2cccc(F)c2)cc1)C(N)=O (configuration not stated)
- NF-kB SEAP reporter activity (RAW-Dual [2]; [7]): 1.07

Structure (SMILES): Nc1cc(C(F)(F)F)c(-c2nc(N3CCOCC3)nc(N3CCOCC3)n2)cn1 (library stock concentration (final ~1000-fold dilution): 10 mM)
- NF-kB SEAP reporter activity (RAW-Dual [1]; agonist: LPS (TLR4) 0.1 ug/mL): 0.943
- NF-kB SEAP reporter activity (RAW-Dual [1]; [4]): 0.711
- NF-kB SEAP reporter activity (RAW-Dual [1]; [5]): 0.402
- NF-kB SEAP reporter activity (RAW-Dual [1]; [6]): 0.503

Structure (SMILES): FC(F)c1nc2ccccc2n1-c1nc(N2CCOCC2)nc(N2CCOCC2)n1
- NF-kB SEAP reporter activity (RAW-Dual [2]; [8]): 1.77
- NF-kB SEAP reporter activity (RAW-Dual [2]; [7]): 1.32

Structure (SMILES): FC(F)c1nc2ccccc2n1-c1nc(N2CCOCC2)nc(N2CCOCC2)n1 (library stock concentration (final ~1000-fold dilution): 10 mM)
- NF-kB SEAP reporter activity (RAW-Dual [1]; agonist: LPS (TLR4) 0.1 ug/mL): 2.13
- NF-kB SEAP reporter activity (RAW-Dual [1]; [4]): 0.832
- NF-kB SEAP reporter activity (RAW-Dual [1]; [5]): 0.936
- NF-kB SEAP reporter activity (RAW-Dual [1]; [6]): 0.767

Structure (SMILES): Nc1cc(C(F)(F)F)c(-c2cc(N3CCOCC3)nc(N3CCOCC3)n2)cn1 (library stock concentration (final ~1000-fold dilution): 10 mM)
- NF-kB SEAP reporter activity (RAW-Dual [1]; agonist: LPS (TLR4) 0.1 ug/mL): 2.59
- NF-kB SEAP reporter activity (RAW-Dual [1]; [4]): 2.07
- NF-kB SEAP reporter activity (RAW-Dual [1]; [5]): 1.49
- NF-kB SEAP reporter activity (RAW-Dual [1]; [6]): 0.904

Structure (SMILES): Nc1cc(C(F)(F)F)c(-c2nc(N3CCOCC3)nc(N3CCOCC3)n2)cn1
- NF-kB SEAP reporter activity (RAW-Dual [2]; [8]): 0.783
- NF-kB SEAP reporter activity (RAW-Dual [2]; [7]): 1.11

Structure (SMILES): Nc1cc(C(F)(F)F)c(-c2cc(N3CCOCC3)nc(N3CCOCC3)n2)cn1
- NF-kB SEAP reporter activity (RAW-Dual [2]; [8]): 1.71
- NF-kB SEAP reporter activity (RAW-Dual [2]; [7]): 1.63

Structure (SMILES): COc1cc2ncnc(Nc3ccc(F)c(Cl)c3)c2cc1OCCCN1CCOCC1.Cl (library stock concentration (final ~1000-fold dilution): 10 mM)
- NF-kB SEAP reporter activity (RAW-Dual [1]; agonist: LPS (TLR4) 0.1 ug/mL): 1.23
- NF-kB SEAP reporter activity (RAW-Dual [1]; [4]): 0.277
- NF-kB SEAP reporter activity (RAW-Dual [1]; [5]): 0.967
- NF-kB SEAP reporter activity (RAW-Dual [1]; [6]): 0.737

Structure (SMILES): COc1cc2ncnc(Nc3ccc(F)c(Cl)c3)c2cc1OCCCN1CCOCC1.Cl
- NF-kB SEAP reporter activity (RAW-Dual [2]; [7]): 1.29

Structure (SMILES): CN1C(=O)c2sccc2N(C)c2nc(Nc3ccc(S(N)(=O)=O)cc3)ncc21 (library stock concentration (final ~1000-fold dilution): 10 mM)
- NF-kB SEAP reporter activity (RAW-Dual [1]; agonist: LPS (TLR4) 0.1 ug/mL): 5.75
- NF-kB SEAP reporter activity (RAW-Dual [1]; [4]): 3.02
- NF-kB SEAP reporter activity (RAW-Dual [1]; [5]): 1.22
- NF-kB SEAP reporter activity (RAW-Dual [1]; [6]): 2.56

Structure (SMILES): CN1C(=O)c2sccc2N(C)c2nc(Nc3ccc(S(N)(=O)=O)cc3)ncc21
- NF-kB SEAP reporter activity (RAW-Dual [2]; [8]): 1.86
- NF-kB SEAP reporter activity (RAW-Dual [2]; [7]): 2.45

Structure (SMILES): CN1CCN(Cc2ccc(Nc3ncc(Cl)c(Nc4ccccc4S(=O)(=O)N(C)C)n3)cc2)CC1 (library stock concentration (final ~1000-fold dilution): 2 mM)
- NF-kB SEAP reporter activity (RAW-Dual [3]; agonist: LPS (TLR4) 0.1 ug/mL): 0.331
- NF-kB SEAP reporter activity (RAW-Dual [3]; [4]): 1.3
- NF-kB SEAP reporter activity (RAW-Dual [3]; [5]): 0.245
- NF-kB SEAP reporter activity (RAW-Dual [3]; [6]): 1.08

Structure (SMILES): Nc1nc(Nc2ccc(S(N)(=O)=O)cc2)nn1C(=O)c1c(F)cccc1F
- NF-kB SEAP reporter activity (RAW-Dual [2]; library stock concentration (final ~1000-fold dilution): 10 mM, cytotoxicity flag (confluency mask): cytotoxic (confluency <70% of control), agonist: Imiquimod (TLR7) […]): 1.97
- NF-kB SEAP reporter activity (RAW-Dual [2]; library stock concentration (final ~1000-fold dilution): 10 mM, cytotoxicity flag (confluency mask): cytotoxic (confluency <70% of control), agonist: MPLA (TLR4) […]): 1.36

Structure (SMILES): CN1CCN(Cc2ccc(Nc3ncc(Cl)c(Nc4ccccc4S(=O)(=O)N(C)C)n3)cc2)CC1
- NF-kB SEAP reporter activity (RAW-Dual [2]; library stock concentration (final ~1000-fold dilution): 2 mM, cytotoxicity flag (confluency mask): cytotoxic (confluency <70% of control), agonist: Imiquimod (TLR7) […]): 1.37
- NF-kB SEAP reporter activity (RAW-Dual [2]; library stock concentration (final ~1000-fold dilution): 2 mM, cytotoxicity flag (confluency mask): cytotoxic (confluency <70% of control), agonist: MPLA (TLR4) […]): 0.961

Structure (SMILES): Nc1nc(Nc2ccc(S(N)(=O)=O)cc2)nn1C(=O)c1c(F)cccc1F (library stock concentration (final ~1000-fold dilution): 10 mM)
- NF-kB SEAP reporter activity (RAW-Dual [3]; agonist: LPS (TLR4) 0.1 ug/mL): 0.637
- NF-kB SEAP reporter activity (RAW-Dual [3]; [4]): 1.29
- NF-kB SEAP reporter activity (RAW-Dual [3]; [5]): 0.632
- NF-kB SEAP reporter activity (RAW-Dual [3]; [6]): 0.864

Structure (SMILES): COC(=O)c1ccc(O)c(O)c1
- NF-kB SEAP reporter activity (RAW-Dual [2]; [8]): 0.731
- NF-kB SEAP reporter activity (RAW-Dual [2]; [7]): 1.17

Structure (SMILES): COC(=O)c1ccc(O)c(O)c1 (library stock concentration (final ~1000-fold dilution): 10 mM)
- NF-kB SEAP reporter activity (RAW-Dual [1]; agonist: LPS (TLR4) 0.1 ug/mL): 0.81
- NF-kB SEAP reporter activity (RAW-Dual [1]; [4]): 0.654
- NF-kB SEAP reporter activity (RAW-Dual [1]; [5]): 0.603
- NF-kB SEAP reporter activity (RAW-Dual [1]; [6]): 0.553
